The results in this text go back to PubChem BioAssay (Tox21).

A number with no mark means an inactive call. Results filed as inconclusive are left out. Active and inactive are the calls of the source. Unless noted, calls follow the shape of the full dose curve.

The nature of experiment [1]: Nuclear factor erythroid 2-related factor 2/antioxidant responsive element (Nrf2/ARE) small molecule agonists: qHTS cell viability counter screen in human keratinocytes (AID 1919968; active = well fitted curve in the direction sought with a large enough effect in the repeat runs; an effect the other way counts as inactive or inconclusive; also: nearly all actives have a fitted effect of over 55% in size; also: potency is read from the fitted curve at half-maximal effect). The method in brief: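 Fluorescence read-out from CellTiter-Fluor after 1 h at 37 C. Wells held HaCaT-derived ARE-luciferase reporter cells (1,500/well) treated 23 h with DMSO-dissolved compounds. Run in the same wells as the luciferase agonist read.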
On the technique in general: Quantitative high-throughput screening tests each substance at several concentrations.

The nature of experiment [2]: Nuclear factor erythroid 2-related factor 2/antioxidant responsive element (Nrf2/ARE) small molecule agonists: luciferase reporter gene qHTS assay in human keratinocytes (AID 1919969). Also: nearly all actives have a fitted effect of over 35% in size.
Experiment [3] deals with KiSS-1 receptor (Homo sapiens) (UniProt Q969F8). Briefly: Human kisspeptin (KISS1R) small molecule agonists, calcium flux assay in KISS1R-HEK293 cells (AID 1920064; active = well fitted curve in the direction sought with a large enough effect in the repeat runs; an effect the other way counts as inactive or inconclusive). The method in brief:
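Calcium flux read-out: kinetic fluorescence at Ex/Em=480/540, 1 s intervals over 3 min, after pin-tool compound addition to dye-loaded KISS1R-HEK293 cells. Fifteen concentrations, triplicates.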
For orientation: Calcium assays in cells follow changes in intracellular calcium, usually with a dye or a luminescent sensor.

The nature of experiment [4]: G protein-coupled receptor (GPCR) small molecule agonists, calcium flux assay: HEK293 wild type cell line counter screen (AID 1920065). The method in brief:
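Agonist mode; 18 h seeding at 37 C, 1 h dye load at 37 C; compounds pinned from DMSO, ATP as positive control; kinetic fluorescence 480/540 nm, 3 min, 1 s reads; 15 concentrations, triplicate.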

Experiment [5] is described as follows: p53 small molecule agonists, cell-based qHTS assay with human liver microsomes (AID 1963577).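 Also: p53 response element beta-lactamase reporter cells with liver microsomes plus NADPH.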 The method in brief: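 Steps: plate p53RE-bla cells, incubate 5 h at 37 C; add compound in DMSO; add microsomes (0.5 mg/mL final) and NADPH (0.5 mg/mL final); incubate 16 h at 37 C; add LiveBLAzer, 2 h RT; read fluorescence.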
Experiment [6] in a line: p53 small molecule agonists, cell-based qHTS assay with rat liver microsomes (AID 1963578). The procedure, abridged:
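Metabolic activation is supplied by rat liver microsomes with NADPH (each 0.5 mg/mL final). p53RE-bla cells incubate with compound 16 h at 37 C; reporter activity is measured by LiveBLAzer fluorescence.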

A short description of experiment [7]: p53 small molecule agonists, cell-based qHTS assay with rat liver microsomes: qHTS cell viability counter screen (AID 1963580). Also: nearly all actives have a fitted effect of over 45% in size. Also: potency is read from the fitted curve at half-maximal effect. The method in brief: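 Cytotoxicity counter screen: intracellular ATP read by CellTiter-Glo luminescence in the p53 reporter wells. HCT-116 p53RE-bla cells were treated for 16 h at 37 C alongside rat liver microsomes and NADPH, each 0.5 mg/mL final.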

The nature of experiment [8]: p53 small molecule agonists, cell-based qHTS assay: qHTS cell viability counter screen (AID 1963581). Also: nearly all actives have a fitted effect of over 45% in size. The method in brief:
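Cytotoxicity read-out: ATP-based luminescence (CellTiter-Glo, 30 min RT) measured in the same wells as the p53 reporter assay, HCT-116 p53RE-bla cells, 16 h compound exposure at 37 C.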

A short description of experiment [9]: p53 small molecule agonists, cell-based qHTS assay (AID 1963582; active = well fitted activation curve with a large enough effect in the signal ratio in the repeat runs, not every such curve was filed as active; the % refers to the signal ratio). The procedure, abridged:
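Fluorescence intensity read-out of a beta-lactamase reporter under a p53 response element. Cells were exposed to DMSO-dissolved compounds for 16 h at 37 C, then developed with FRET substrate for 2 h at RT.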

Experiment [10] addresses 5-hydroxytryptamine receptor 2A (Homo sapiens) (UniProt P28223). In words: 5-hydroxytryptamine receptor 2A (HTR2A) small molecule antagonists, cell-based qHTS assay (AID 1963586). Also: nearly all actives have a fitted effect of over 45% in size. The procedure, abridged: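 CHO cells stably expressing human HTR2A were plated for 18 h at 37 C, then loaded with calcium dye for 1 h. Compounds were preincubated 5 min at room temperature before DOI (4 nM solution) was added. Kinetic fluorescence was read for 3 min.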

For experiment [11] the target is unchanged. In words: 5-hydroxytryptamine receptor 2A (HTR2A) small molecule agonists, cell-based qHTS assay (AID 1963587). Also: nearly all actives have a fitted effect of over 30% in size. The procedure, abridged:
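Kinetic calcium-flux fluorescence (2 min, 1 sec intervals) after compound addition in agonist mode. HTR2A-CHO cells were cultured 18 h, then dye-loaded 1 h at 37 C.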

For experiment [12], the target named is Muscarinic acetylcholine receptor M1 (Homo sapiens) (UniProt P11229). Briefly: Cholinergic receptor muscarinic 1 (CHRM1) small molecule antagonists, cell-based qHTS assay (AID 1963588). Also: nearly all actives have a fitted effect of over 40% in size. Also: potency is read from the fitted curve at half-maximal effect. The procedure, abridged:
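Compounds were tested at 15 concentrations in three independent runs. Dye-loaded CHRM1-CHO cells were exposed 5 min at room temperature before stimulation by acetylcholine added at 50nM. Intracellular calcium was read kinetically on FDSS for 3 min.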

For experiment [13] the target is unchanged. Briefly: Cholinergic receptor muscarinic 1 (CHRM1) small molecule agonists, cell-based qHTS assay (AID 1963589). Also: nearly all actives have a fitted effect of over 35% in size. The procedure, abridged:
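Calcium flux read-out: kinetic fluorescence at 1 sec intervals after pin-tool compound addition to dye-loaded CHRM1-CHO cells (human M1). Agonist mode; 15 concentrations tested in triplicate independent runs.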

Experiment [14] in a line: cAMP Responsive Elements (CRE) small molecule agonists, cell-based qHTS assay (AID 1963590). The method in brief:
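Beta-lactamase reporter readout: LiveBLAzer B/G FRET substrate, 2 h at room temperature, added after 3 h compound treatment of CRE-bla HEK 293T cells at 37 C/5% CO2.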

The nature of experiment [15]: cAMP Responsive Elements (CRE) small molecule antagonists, cell-based qHTS assay (AID 1963591; active = well fitted inhibition curve with a large enough effect in the signal ratio in the repeat runs, not every such curve was filed as active; the % refers to the signal ratio). The procedure, abridged: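 HEK293T CRE-bla; 18 h preincubation; compound pin-transfer; NKH477 0.25 uM final, 3 h, 37 C; LiveBLAzer FRET substrate 2 h RT.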
The target of experiment [16] is Beta-2 adrenergic receptor (Homo sapiens) (UniProt P07550). Briefly: Adrenergic beta2 receptor (ADRB2) small molecule antagonists, cell-based qHTS assay (AID 1963592). Also: series mostly up to about 92 µM; nearly all actives have a fitted effect of over 50% in size. The procedure, abridged:
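Assay format: CHO-ADRB2 cells, 18-20hr seeding at 37C/5% CO2, then compound plus 1nM isoproterenol agonist mix for 0.5hr RT. Homogeneous time-resolved fluorescence cAMP detection after 1hr, expressed as 665/615 nm ratio.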

In experiment [17] the target is D(2) dopamine receptor (Homo sapiens) (UniProt P14416). Briefly: Dopamine D2 receptor (DRD2) small molecule agonists, cell-based qHTS assay (AID 1963594). Also: nearly all actives have a fitted effect of over 35% in size. The method in brief: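 cAMP accumulation in DRD2-HEK293 cells measured by HTRF after 1 h detection; compounds added 10 min before NKH477 (200nM […]) forskolin-analogue stimulation, 30 min at room temperature, with Ro20-1724 present at 0.1 mM final.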

Experiment [18] in a line: p53 small molecule agonists, cell-based qHTS assay with human liver microsomes: qHTS cell viability counter screen (AID 1963579). Also: nearly all actives have a fitted effect of over 45% in size. The procedure, abridged: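 After the 460/530 nm beta-lactamase read, CellTiter-Glo was added to the same wells and luminescence measured after 30 min at room temperature, giving viability of p53RE-bla cells treated 16 h with compounds plus microsomes and NADPH.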

Experiment [19] has as its target D(2) dopamine receptor (Homo sapiens) (UniProt P14416). Briefly: Dopamine D2 receptor (DRD2) small molecule antagonists, cell-based qHTS assay (AID 1963595; active = well fitted inhibition curve with a large enough effect in the signal ratio in the repeat runs, with a control signal flat; the % refers to the signal ratio; also: potency is read from the fitted curve at half-maximal effect). The procedure, abridged:
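Human DRD2 antagonist qHTS measuring cAMP by HTRF. The cells are exposed to compound for 10 min, then to NKH477 (200 nM) and quinpirole (12 nM) for 30 min at RT, with Ro20-1724 (0.1 mM) present throughout.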

Chain of D(2) dopamine receptor (Homo sapiens) (P14416 whole entry, looked up): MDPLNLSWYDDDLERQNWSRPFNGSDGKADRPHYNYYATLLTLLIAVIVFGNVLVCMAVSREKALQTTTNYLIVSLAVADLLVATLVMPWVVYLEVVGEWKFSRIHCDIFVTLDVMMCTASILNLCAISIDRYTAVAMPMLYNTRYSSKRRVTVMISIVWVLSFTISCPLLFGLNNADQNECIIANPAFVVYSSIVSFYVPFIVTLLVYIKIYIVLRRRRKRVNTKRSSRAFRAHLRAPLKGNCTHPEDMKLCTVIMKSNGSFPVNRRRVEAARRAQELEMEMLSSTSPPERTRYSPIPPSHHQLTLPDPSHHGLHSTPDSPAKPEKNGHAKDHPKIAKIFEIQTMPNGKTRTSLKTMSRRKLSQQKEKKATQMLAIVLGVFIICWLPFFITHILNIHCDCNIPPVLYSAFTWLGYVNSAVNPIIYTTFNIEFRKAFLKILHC
Chain of Muscarinic acetylcholine receptor M1 (Homo sapiens) (P11229 whole entry, looked up): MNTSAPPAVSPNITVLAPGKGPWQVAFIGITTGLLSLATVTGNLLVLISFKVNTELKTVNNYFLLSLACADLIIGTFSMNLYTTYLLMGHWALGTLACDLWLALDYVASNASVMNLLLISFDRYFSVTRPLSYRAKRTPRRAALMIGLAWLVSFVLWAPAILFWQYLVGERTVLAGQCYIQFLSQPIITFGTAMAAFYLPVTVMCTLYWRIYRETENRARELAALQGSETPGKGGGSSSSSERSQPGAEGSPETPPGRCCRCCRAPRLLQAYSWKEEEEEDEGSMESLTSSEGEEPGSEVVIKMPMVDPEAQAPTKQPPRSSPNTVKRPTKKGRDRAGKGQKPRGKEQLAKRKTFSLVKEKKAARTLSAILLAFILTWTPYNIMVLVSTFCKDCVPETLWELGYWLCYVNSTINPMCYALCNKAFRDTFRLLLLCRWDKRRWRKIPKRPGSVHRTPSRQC
Chain of 5-hydroxytryptamine receptor 2A (Homo sapiens) (P28223 whole entry, looked up): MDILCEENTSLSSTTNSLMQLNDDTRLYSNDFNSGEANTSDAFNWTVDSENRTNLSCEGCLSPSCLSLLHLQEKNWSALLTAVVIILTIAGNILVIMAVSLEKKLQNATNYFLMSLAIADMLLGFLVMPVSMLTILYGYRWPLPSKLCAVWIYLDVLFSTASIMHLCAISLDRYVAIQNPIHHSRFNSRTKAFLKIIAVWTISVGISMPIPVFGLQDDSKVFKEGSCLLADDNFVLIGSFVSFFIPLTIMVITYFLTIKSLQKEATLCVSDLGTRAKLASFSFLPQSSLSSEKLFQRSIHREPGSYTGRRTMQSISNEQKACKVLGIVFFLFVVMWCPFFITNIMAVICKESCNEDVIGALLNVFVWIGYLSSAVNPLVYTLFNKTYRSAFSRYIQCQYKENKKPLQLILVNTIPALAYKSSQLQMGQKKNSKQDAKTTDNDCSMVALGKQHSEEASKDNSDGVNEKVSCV
Chain of Beta-2 adrenergic receptor (Homo sapiens) (P07550 whole entry, looked up): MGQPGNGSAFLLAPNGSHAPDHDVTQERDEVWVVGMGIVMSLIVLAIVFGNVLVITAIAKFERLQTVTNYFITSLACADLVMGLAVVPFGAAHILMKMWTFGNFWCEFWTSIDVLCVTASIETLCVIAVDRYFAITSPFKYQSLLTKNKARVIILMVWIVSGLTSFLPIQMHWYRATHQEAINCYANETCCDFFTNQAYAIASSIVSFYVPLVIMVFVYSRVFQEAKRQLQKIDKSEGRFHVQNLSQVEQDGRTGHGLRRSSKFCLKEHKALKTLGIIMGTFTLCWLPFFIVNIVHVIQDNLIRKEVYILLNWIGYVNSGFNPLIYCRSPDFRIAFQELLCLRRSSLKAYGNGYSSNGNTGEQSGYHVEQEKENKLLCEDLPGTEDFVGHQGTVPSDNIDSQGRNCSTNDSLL
Chain of KiSS-1 receptor (Homo sapiens) (Q969F8 whole entry, looked up): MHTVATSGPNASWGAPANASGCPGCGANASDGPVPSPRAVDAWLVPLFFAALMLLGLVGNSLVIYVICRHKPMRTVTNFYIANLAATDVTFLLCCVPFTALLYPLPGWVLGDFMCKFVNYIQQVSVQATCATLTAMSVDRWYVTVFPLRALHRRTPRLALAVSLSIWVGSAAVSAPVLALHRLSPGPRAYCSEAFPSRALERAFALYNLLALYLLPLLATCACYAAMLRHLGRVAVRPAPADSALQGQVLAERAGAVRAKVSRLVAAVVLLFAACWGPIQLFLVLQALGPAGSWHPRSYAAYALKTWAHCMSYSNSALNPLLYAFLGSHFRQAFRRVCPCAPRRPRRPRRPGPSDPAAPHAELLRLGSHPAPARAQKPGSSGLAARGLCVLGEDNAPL

For `O=C(O)CCCC[P+](c1ccccc1)(c1ccccc1)c1ccccc1`, the Potency entry in experiment [1], in experiment [2], in [5], in [6], in experiment [7] and in experiment [8] was “inactive” in each case. For the same molecule, the Potency entry in experiment [9], in [10], in [11], in experiment [12], in experiment [13] and in [14] was “inactive” throughout. Also, the Potency entry in [15], in experiment [16] and in experiment [17] was “inactive” in each case. The outcome in experiment [3] and in experiment [4] was inactive.

On to `CCCCCCCCCCOS(=O)(=O)O`, for which the Potency result in experiment [1], in [2], in experiment [5], in [6], in [18] and in [8] was “inactive” each time. For the same molecule, the Potency result in experiment [9], in experiment [10], in [11], in [12], in experiment [13] and in [14] was “inactive” each time. Also, the Potency entry in experiment [15], in [16] and in experiment [17] was “inactive” each time. Also, the outcome in experiment [3] and in experiment [4] was inactive.

Turning to `C=Cc1ccccc1`, the Potency entry in experiment [1], in experiment [2], in experiment [5], in experiment [6], in experiment [18] and in experiment [7] was “inactive” each time. The Potency result in experiment [10], in [12], in experiment [13], in experiment [14], in experiment [15] and in experiment [16] was “inactive” each time. In addition, the Potency entry in [17] and in experiment [19] was “inactive” each time. The result in [3] and in experiment [4] was inactive.

On to `Nc1[nH]c(=O)ncc1F`, for which the Potency entry in [1], in experiment [2], in experiment [5], in [6], in experiment [18] and in experiment [8] was “inactive” in each case. Besides, the Potency entry in experiment [9], in [14], in experiment [15], in experiment [16], in experiment [17] and in [19] was “inactive” in each case. For the same molecule, the result in experiment [3] and in experiment [4] was inactive.

With `CC(C(=O)O)c1ccc(C(=O)c2ccccc2)s1` (stereo unspecified), the Potency entry in experiment [1], in [2], in [5], in experiment [6], in experiment [18] and in experiment [7] was “inactive” each time. In addition, the Potency entry in experiment [8], in [10], in experiment [11], in experiment [12], in [16] and in experiment [17] was “inactive” in each case. The outcome in [3] and in experiment [4] was inactive.

For `CN1CCN(C2=Nc3ccccc3Sc3ccc(Cl)cc32)CC1`, the Potency entry in experiment [1], in experiment [2], in experiment [5], in experiment [6], in [18] and in [7] was “inactive” throughout. Besides, the Potency entry in experiment [9], in experiment [11], in [16] and in experiment [17] was “inactive” throughout. Moreover, the result in experiment [3] and in experiment [4] was inactive. Further, the Potency in experiment [12] was 1.45 µM (active); in experiment [19] it was 5.96 µM (active).

For `CCCCCCCCCCCC[N+](C)(C)CCCCCCCCCCCC`, the results for the Potency in experiment [1], in experiment [7] and in [19] were 24.3 µM (active), 40.8 µM (active) and 43.3 µM (active), respectively. The Potency entry in experiment [2], in experiment [5], in experiment [6], in experiment [18], in experiment [8] and in [10] was “inactive” each time. The Potency entry in [11], in experiment [12], in experiment [13], in experiment [16] and in [17] was “inactive” each time. Also, the outcome in experiment [3] and in experiment [4] was inactive.

In the case of `CCCCCCCCOc1ccccc1C(=O)Nc1ccc(C(=O)OCC[N+](C)(CC)CC)cc1`, the Potency result in [1], in experiment [2], in experiment [5], in experiment [6], in [18] and in [7] was “inactive” in each case. Further, the Potency result in experiment [8], in experiment [13] and in experiment [17] was “inactive” in each case. The result in experiment [3] and in [4] was inactive.

As to `CN1CCN(C2=Nc3ccccc3Oc3ccc(Cl)cc32)CC1`, the Potency result in experiment [1], in experiment [2], in experiment [5], in experiment [6], in experiment [18] and in experiment [7] was “inactive” throughout. For the same molecule, the Potency entry in [9], in experiment [11], in experiment [12] and in [17] was “inactive” throughout. Moreover, the result in experiment [3] and in experiment [4] was inactive.
